From PubChem BioAssay (NCI)
This is part of a sample that, as a whole, favours compounds with a hit. Of some 83,000 tested, about 20% had one in any assay.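 Cell lines were cultured in 96-well plates, exposed to a single compound concentration, and assessed for percent growth 48 hours later.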 Values without a mark were called inactive. Active and inactive are the calls of the source. How the source made its calls: active means growth percent below 10; inactive means the rest.

Tests used:
Assay in all cases: NCI-60 one-dose screen, 48 h (100 = growth as untreated, 0 = no growth, -100 = all killed)
Details in all cases: 10 µM unless noted
SK-MEL-2 melanoma = system: SK-MEL-2 melanoma
EKVX NSCLC = system: EKVX NSCLC
SN12C renal = system: SN12C renal
UO-31 renal = system: UO-31 renal
TK-10 renal = system: TK-10 renal
ACHN renal = system: ACHN renal
CAKI-1 renal = system: CAKI-1 renal
A498 renal = system: A498 renal
CCRF-CEM leukemia = system: CCRF-CEM leukemia
MOLT-4 leukemia = system: MOLT-4 leukemia

SMILES | growth (SK-MEL-2 melanoma) | growth (EKVX NSCLC) | growth (SN12C renal) | growth (UO-31 renal) | growth (TK-10 renal) | growth (ACHN renal) | growth (CAKI-1 renal) | growth (A498 renal) | growth (CCRF-CEM leukemia) | growth (MOLT-4 leukemia)
COc1cc(/C=C/C(=O)c2cccc(Nc3nc(Nc4ccccc4)nc(Nc4ccccc4)n3)c2)cc(OC)c1OC | 53.6% | 66.1% | 84.2% | 35.3% | 66.3% | 68.3% | 75.5% | 68.8% | 6.56% (active) | 9.67% (active)
Nc1ncnc2c1N=C(c1ccc(Cl)cc1)CC(c1ccc3c(c1)OCO3)N2 (stereo not given) | 52% | 94.6% | 97.2% | 80.5% | 111% | 87.6% | 84.1% | 99.5% | -54.1% (active) | 71.5%
OB(O)c1cccc(-c2nc3ccc4[nH]ncc4c3c3c2CCCC3)c1 | 81.1% | 65.6% | 48.8% | 35.1% | 29.3% | 38% | -11.5% (active) | 15.2% | 32.2% | 28.7%
N=C(N)c1ccc(-c2ccc(-c3ccc(F)cc3)o2)o1 | 35.6% | 47.5% | 37.4% | 15.5% | 49.9% | 27.2% | 31.3% | 37.1% | 2.36% (active) | 8.09% (active)
CCN(CC)c1ccc(/C=C/C(=O)c2ccc(Nc3nc(Nc4ccccc4)nc(Nc4ccccc4)n3)cc2)cc1 | 27.9% | 31.5% | 74% | 23.9% | 59.3% | 49.1% | 44% | 30.3% | 5.63% (active) | 22.6%
CN(C)C1CCN(Cc2ccc(NC(=O)c3cncc(C#Cc4cnc(N)c5ncccc45)c3)cc2C(F)(F)F)CC1 | 79.9% | 93.5% | 93.1% | 89.3% | 128% | -90.9% (active) | 78.4% | 85.2% | 4.13% (active) | 24.7%
CS(=O)(=O)Nc1cc(-c2ccc3ncnc(Nc4ccc5c(cnn5Cc5ccccn5)c4)c3c2)cnc1Cl | 61.8% | 80.8% | 72.5% | 64.8% | 65.5% | 88% | 65.4% | 20.4% | 60% | 78.7%
Oc1ccc(CN2CCC(N3CCCCC3)CC2)c2cccnc12 | 2.95% (active) | 45.6% | 22.2% | 5.93% (active) | -58.5% (active) | 8.86% (active) | 44% | 71.3% | 35.8% | 41.2%
C#CCOc1cccc(Nc2ncnc3c(NC(=O)C=C)cccc23)c1 | 8.09% (active) | 55.7% | 0.801% (active) | 25.8% | -6.1% (active) | 23.8% | 25.7% | 32% | 2.68% (active) | 4.11% (active)
Cc1cc(N)c2cc(NC(=O)/C=C\c3ccccc3Cl)ccc2n1 | -72.5% (active) | -71.8% (active) | -81.7% (active) | -72.1% (active) | -90% (active) | -85% (active) | -76% (active) | -88.3% (active) | -74.2% (active) | -53.2% (active)
Cc1cc(Cl)ccc1Nc1nc(C(F)(F)F)ccc1C(=O)N/N=C/c1ccc([N+](=O)[O-])cc1 | -33.5% (active) | -8.42% (active) | 4.6% (active) | -27.1% (active) | -8.71% (active) | -22.9% (active) | 2.14% (active) | 88.9% | -12.9% (active) | -5.84% (active)
O=C(Nn1c2c(sc1=Nc1ccccc1)C(=O)c1ccccc1C2=O)c1cc2ccc1CCc1ccc(cc1)CC2 | 75.2% | 70.4% | 70.2% | 33.6% | 108% | 42.7% | 32.1% | 93.7% | 79.8% | 83.3%
N#Cc1nc(-c2ccccc2)oc1S(=O)(=O)N1CCOCC1 | 90.2% | 106% | 74.1% | 82.9% | 94.5% | -97.7% (active) | 66.9% | 89.7% | -20.9% (active) | -16% (active)
CCNC(=O)c1[nH]cc(-c2ccccc2)c1-c1cc(OC)c2c(c1OC)OCO2 | 99.9% | 96.9% | 98.7% | 76% | 106% | 99.1% | 74.7% | 77.1% | 101% | 98.9%
c1cc2[nH]ncc2cc1-c1nc2ccc3[nH]ncc3c2c2c1CCCC2 | -48.7% (active) | 17.8% | 20.6% | -0.203% (active) | 8.08% (active) | 9.47% (active) | 9.5% (active) | -1.43% (active) | 9.05% (active) | -6.76% (active)
Cn1cc(-c2csc(-c3c[nH]c4ccc(Br)cc34)n2)c2cnccc21 | -65.7% (active) | -78.3% (active) | -87.2% (active) | -96.3% (active) | -83.9% (active) | -98.6% (active) | -97% (active) | -97.3% (active) | -39% (active) | -58.3% (active)
